From the supplement of paper PMC6555819

system: LXRa homodimer (NR concentration 270 nM); test: PBM binding z-score (relative to random genomic background probes); higher = stronger binding; sequences stand for … in GC…GCGATTGACAGCGTAGAATGAAGG
How it was run: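 Antibodies against each partner of ligand-free nuclear receptor dimers (one per run) detected binding on custom Agilent 4×180K protein-binding microarrays after 1 h incubation. The double-stranded probes had 34-nt variable regions carrying direct-repeat seeds, single-nucleotide variants, half-site ablations and random human genomic background sequences. Binding z-scores, from regression-normalized fluorescence, use the random background probes as reference.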

Sequence | PBM binding z-score
TATACAGGGTCAAAGGCCCGAGTACGAATGTCGA | 1.91
TCTTGTAGCTCAAGCAGGTTAAGAAAGCCTGAGT | -0.662
TCTTGTGGATCAAAGGTTAAGAAAGCCGAAGCCT | 0.101
TCTTGTAGTTCAAGCAGGTTAAGAAAGCCTGAGT | 0.316
CCTACTGGGCCAAAGGTCACTGATTCCAATGCTC | 2.37
TCTGCAAGGTCAACGATGGTCAGCTAATCTGCTA | 0.751
GCAGACAGGTGAAACGAAGGTAACTCAGGGTGGC | -0.444
ATCGAAAGCTCGAAGGTGAGTATACCCACCCGAA | -0.677
CATACAGGGTCAGCAAGGCCAGAGTAGGGACGGC | -0.0417
TCATATCGGTAAAGGTGAAAGTCGAACGATATGA | -0.173
CCTTACGGGTCACTGACAGGCTATAGCATTTGGA | -0.0559
GTACCAAGCTGAATAGGTCGTTGATGAGTAGGCG | -0.35
CCTGGTAGGTCAATGGTCAGCTAAAGCAGCTCGC | 0.425
CGTCCAAGGTGAGCAGGTCAGTGAAAGCGACGTG | -0.619
TCATATAGGTAAACGTGAAAGTCGAACGATATGA | -0.204
TCGAGTGGGTTAGTCGGGGCATTCAGCCAACATA | 0.0739
AGAATGAGGTTGTTAAGATCAGGGAATTGCGGTC | -0.0695
CTCGAAAGGTCGGTTAAGGTGAGTATACGGATAA | 0.202
CGTAGTTGGTCAAGGTCACACACGCTATAGGTAC | 1.39
CCTGCTAGGTCAATGGTGAGCTAAAGCAGCTCGC | -0.54

Sequence | PBM binding z-score
CCTTACGTGTCAAGGTTATAGCACGGGTGGTACG | 0.288
CAAACTAGGTCAAGAGGTCAAAGTCCGCTTCCCG | 6.55
TAGCCTTGGTCAGATCGGGCCAGTATACGCTATA | -0.925
CCAGACAGGTGAAAGGGAACTCAGTCTGGTACGC | -0.366
TCGAGTAGGTTACCAATGGGGCAGTCAGCTTTCT | -0.934
TCTCGTAGATCAGCAGGTTAAGAAAGCTGGCCAA | -0.522
CGTCCAAGGCCAGAGAGGTCAGTGAATGCCGAGT | 0.491
CCAGACAGGTGCGAAGGTAACTCAGCCTCGATTA | -0.34
CCTATTGGGCCAAAAAGGTCATTGATGCCGATAA | 2.45
CGTCCAAGGTCAAGGTCATTGAAAGAGACTCGAA | 2.42
ATCTCTAGGTAAAGATAGTTAAGTGAATGCAAAT | -0.0773
TCGTGTAGATCAAAGGTTAAGAAAGCCGAAGCCT | 0.381
ACAGACAGATGATGAAGGTAACTCAGGCTATCAT | 0.0406
AGAATGAGGGCAATGAGTTGATAGCACGGGTGGC | -0.515
CCTACTGGGCCACGAAAGGTCATTTATTCAGTGA | 6.04
ACTTACGGGTCAACGAGGTTATAGAACGCGTATA | 0.693
TAGCCTAGGTCATTCAGGGGCCAGTATAGAAAGC | 0.785
GCTTACGGGTCAAAGGTTATAGCTTGAATAGAAT | 0.366
CGAACTAGGTCATGGACAGTGAATCTCCGCACGC | 0.076
CAAACTAGGTCAAAGGTCTAAGTCGAGCCAACCA | 0.54
